Data on 13 molecules can be found in article PMC5540273 (PLoS ONE, 2017).
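Further: KINOMEscan kinase panel screen.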

The test has as its system MST1R. Conditions: concentration: 1 μM,replicates: in singlicate; n = 1.
Regarding `Cn1ccc2ncnc(Oc3ccc(NC(=O)Nc4cccc(C(F)(F)F)c4)c(F)c3)c21`, the “%Inh” value was determined as 19%. Next, `COc1cc(Nc2nccc(N3CCC(NC(=O)c4cccc(C#N)c4)C3)n2)cc(OC)c1OC` (stereo not shown) [GSK1379751]: 21%; `c1ccc(Oc2ccc(Nc3ccnc4ccc(-c5ccccn5)cc34)cc2)cc1` [GW407034]: 0%; `C[C@@H](Oc1cc(-n2cnc3cc(-c4cnn(C)c4)ccc32)sc1C(N)=O)c1ccccc1Cl` [GSK580432]: 64%.

Turning to `FC(F)(F)c1cc(Br)cc(Nc2nccc(-c3cnn4ncccc34)n2)c1` [GW810578], the “%Inh” value came to 0%.

On to `COc1cccc(CNC(=O)NC2CCN(c3ccnc(Nc4cc(OC)c(OC)c(OC)c4)n3)C2)c1` (stereo not shown) [GSK1379765], for which the “%Inh” value worked out at 49%. For the molecule `Cc1n[nH]c2cc(Nc3ccnc(Nc4cccc(CN5CCOCC5)c4)n3)ccc12` [GW682569], the “%Inh” value is 34%. Next, `O=C(NCC1CC1)c1ccc(-c2cc(C(=O)NC3CC3)ccc2F)cc1` [GW810445]: 0%; `Cc1nnc(-c2ccc3occ(-c4ccc(S(C)=O)cc4)c3n2)o1` (stereo not shown): 2%. Next, `COC(=O)c1cccc(NC(=O)NC2CCN(c3ccnc(NCc4ccc(F)cc4)n3)CC2)c1` [GSK1379860]: 31%; `Cc1cccc2c(-c3ccncc3)c(-c3ccc(F)cc3)nn12.Cl` [GW461487]: 44%. `O=C(Nc1n[nH]c2cc(-c3ccco3)ccc12)C1CC1` [SB-737447]: the “%Inh” value is reported as 0%. Regarding `CN(c1ccccc1CNc1nc(Nc2ccc3c(c2)CC(=O)N3)ncc1C(F)(F)F)S(C)(=O)=O`, the “%Inh” value is reported as 65%.
